# DT40 TDP1 no CPT: qHTS for Inhibitors of human tyrosyl-DNA phosphodiesterase 1 (TDP1): qHTS in cells in absence of CPT. Potency, µM (titrated, usually from 46.2 µM), hits mostly inhibitors. DT40 Tdp1-/- hTDP1 cells, no CPT, ATP luminescence, 48 h. 420,000 compounds, 15% hits; note: nearly all actives have a fitted effect of over 55% in size
#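 Growth kinetics read by CellTiter-Glo luminescence after ≥48 hr at 37 °C. Cells: DT40 Tdp1-/- stably carrying human TDP1, 400 per well, compound exposure in the absence of CPT (DMSO vehicle).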
# DT40 TDP1 CPT: qHTS for Inhibitors of human tyrosyl-DNA phosphodiesterase 1 (TDP1): qHTS in cells in presence of CPT; chicken DT40 Tdp1-/-;hTDP1 cells + 20 nM CPT, ATP luminescence, 48 h; Potency, µM (top dose mostly 46.2 µM), usual class: inhibitors; 420,000 compounds, 12% hits; note: nearly all actives have a fitted effect of over 55% in size
#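 Chicken DT40 Tdp1-/- cells stably complemented with human TDP1 were seeded at 400 cells/well in medium containing 20 nM camptothecin, exposed to pin-transferred compounds, and grown at 37 °C for at least 48 hr. Viability was read as ATP luminescence.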
# VDR inhibitor: Inhibitors of the vitamin D receptor (VDR): qHTS; Vitamin D3 receptor (Homo sapiens), P11473; VDR-SRC2-3 peptide fluorescence polarization, 2 h; Potency, µM, most hits filed as inhibitors; 400,000 compounds, 0.93% hits; AID 504847, 2011
#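 VDR–SRC2-3 interaction, FP format. Cmpds 23 nl via pintool, brief spin, 2 h ambient incubation.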
# PLK1 PBD inh: qHTS for Inhibitors of PLK1-PDB (polo-like kinase 1 - polo-box domain): Primary Screen; Plk1 PBD binding of FITC phosphopeptide, fluorescence polarization; Potency, µM, hits mostly inhibitors; 360,000 compounds, 2.8% hits; AID 720504, 2013; note: series mostly up to about 57 µM; nearly all actives have a fitted effect of over 65% in size
# GCN5L2 inh: qHTS Assay for Inhibitors of GCN5L2; 390,000 compounds, 0.21% hits; AID 504327, 2011; GCN5L2 HAT assay, ThioGlo1 CoA-SH fluorescence; Potency, µM (highest dose often 58.9 µM), actives largely listed as inhibitors
#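 Enzyme at 20nM final was mixed with library compounds for 15 min at room temperature. Peptide H3(1-25) at 75uM, acetyl-CoA at 70uM and ThioGlo1 at 50uM were then added. Plates were read immediately and after 20 min (Ex340nm/Em540nm).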
# TDP1 block: qHTS Assay for Inhibitors of Tyrosyl-DNA Phosphodiesterase (TDP1) | Tyrosyl-DNA phosphodiesterase 1 (Homo sapiens), Q9NUW8 | recombinant TDP1, AlphaScreen DNA substrate cleavage | Potency, µM (top dose mostly 130 µM), usual class: inhibitors | 350,000 compounds, 0.28% hits | AID 485290, 2010; note: nearly all actives have a fitted effect of over 40% in size
# Target sequence (Q9NUW8 whole entry, looked up): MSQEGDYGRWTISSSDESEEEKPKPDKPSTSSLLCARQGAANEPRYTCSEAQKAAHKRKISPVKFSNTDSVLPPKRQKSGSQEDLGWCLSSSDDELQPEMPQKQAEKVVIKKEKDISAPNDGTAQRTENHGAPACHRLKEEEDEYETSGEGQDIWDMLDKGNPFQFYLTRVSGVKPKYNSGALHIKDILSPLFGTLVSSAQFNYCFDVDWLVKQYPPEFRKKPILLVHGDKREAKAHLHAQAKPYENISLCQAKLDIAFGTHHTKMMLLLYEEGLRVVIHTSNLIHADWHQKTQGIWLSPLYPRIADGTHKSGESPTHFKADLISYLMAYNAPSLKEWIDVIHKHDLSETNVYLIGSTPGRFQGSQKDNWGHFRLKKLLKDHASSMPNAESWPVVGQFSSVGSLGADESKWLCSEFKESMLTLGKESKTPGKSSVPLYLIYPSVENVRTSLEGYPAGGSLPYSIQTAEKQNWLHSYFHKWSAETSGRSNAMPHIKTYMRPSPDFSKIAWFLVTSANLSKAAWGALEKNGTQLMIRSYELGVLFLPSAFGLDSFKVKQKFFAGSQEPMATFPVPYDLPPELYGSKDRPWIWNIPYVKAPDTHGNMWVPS
#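 Enzyme-compound mixtures sat 15 min at room temperature, followed by a 5 min reaction with 15 nM final substrate and 10 min with AlphaScreen beads. Recombinant human Tdp1 was used at 1 nM final.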
# A number is an active result; n = inactive; u = inconclusive; x = not tested or not shown; [ ] = dose if it differs, or a comment. Compounds with a hit are over-represented: about 18% of the library has one in this group of screens. Calls come from the whole dose curve; as a rule, active = well fitted curve in the direction sought with a large enough effect; inconclusive = small, poorly fitted or top-dose-only effect, or another doubt; inactive = no such curve, though single readings can be large; an effect the other way counts as inactive or inconclusive.
SMILES,DT40 TDP1 no CPT,DT40 TDP1 CPT,VDR inhibitor,PLK1 PBD inh,GCN5L2 inh,TDP1 block
COc1ccc(S(=O)(=O)Nc2ccc3c(c2)OCCO3)cc1OC,n,n,n,n,n,n
Cc1cccc(C(=O)Nc2sc3c(c2C(=O)NC(C)C)CCCC3)c1,15µM,u,n,x,n,n[12.3 µM]
O=C(CSCc1cc(=O)c2ccccc2[nH]1)Nc1cccc(C(F)(F)F)c1,u,n,n,x,n,n
Cc1ccc(N=c2c([N+](=O)[O-])nn(-c3ccc4c(c3)OCCO4)n2O)c(Cl)c1,x,x,x,x,n,n
CN(C)S(=O)(=O)c1ccc(Cl)c(NC(=O)CSc2nc3ccccc3c(=O)n2CCCN2CCOCC2)c1,26µM,u,n,n,n,n
COc1ccccc1N1CCN(C(=O)Cn2cnc3onc(-c4ccc(F)cc4)c3c2=O)CC1,23µM,u,n,x,n,n
Cc1cccc(C)c1NC(=O)C(c1ccccc1)N1CCC1=O (stereo not drawn),u,u,u,17µM,n,n
COc1ccc(C(=O)Nc2cc(-c3nc4ccccc4s3)ccc2OC)cc1,5.17µM,3.26µM,n,x,n,n
CCNC(=S)Nc1scc(-c2ccccc2)c1C(=O)OCC,23.1µM,u,n,n,n,n
CC(C)NC(=O)c1cn(C2CCCN(C(=O)c3cc4ccccc4oc3=O)C2)nn1 (stereo not drawn),n,n[9.04 µM],x,x,x,x
Cc1cc([N+](=O)[O-])ccc1NC(=O)c1cccc(NC(=O)C(C)C)c1,23µM,u,n,n,n,n
CCOC(=O)c1ccc(-c2ccc3oc(-c4ccsc4)cc(=O)c3c2)cc1F,n,n,n,n,n,n
Cc1ccc(S(=O)(=O)N(C)c2c(C)ccc(S(=O)(=O)NC(C)(C)C)c2C)cc1,n,n,n,n,n,n
CCC(=O)NC1Cc2ccccc2C(c2ccccc2)C1 (stereo not drawn),u,n,n,x,n,n
COc1ccc(Br)c(C(=O)Nc2cc3c(cc2N2CCOCC2)n(C)c(=O)n3C)c1,u,23µM,n,x,n,n
Cc1c(Cl)cccc1NC(=S)NCc1cccn1C,u,u,u,17µM,n,n
CC(=O)Nc1ccc(NC(=O)C(NC(=O)C2CCC(C)CC2)C(C)C)cc1 (stereo not drawn),n,n,n,x,n,n
N#CCC(=O)N/N=C\c1cccc(OC/C=C/c2ccccc2)c1,n,n,n,n,n,n
Cc1oc(-c2ccccc2NC(=O)C2CCC2)nc1CNC(=O)c1c(F)ccc(F)c1F,n,n[9.04 µM],x,x,x,x
Cc1c(C(=O)Nc2cccc(F)c2)cnn1-c1ccccc1,14.6µM,18.4µM,u,u,n,x
COc1ccc(C(=O)Nc2ccc(C(=O)OCC(=O)c3ccccc3)cc2)cc1,n,n,n,n,n,n
CCNC(=O)N(C)C[C@H]1N[C@@](CC)(C(=O)OC)[C@H]2C(=O)N(Cc3ccccc3)C(=O)[C@@H]12,n,n,n,n,n,n
Cc1cc(C)cc(C(=O)NC(=S)Nc2ccc(-c3cc4ccccc4oc3=O)cc2)c1,u,u,n,n,n,n
N#Cc1sc2nc(C3CC3)cc(-c3ccc(Cl)cc3)c2c1N,u,16µM,n,n,n,x
CCOCCCNC(=O)c1ccc(-n2c(=S)[nH]c3ccccc3c2=O)cc1,n,n,n,n,n,n
SMILES,DT40 TDP1 no CPT,DT40 TDP1 CPT,VDR inhibitor,PLK1 PBD inh,GCN5L2 inh,TDP1 block
Cc1ccc(OCc2cc(C(=O)NC3CCc4ccccc43)no2)cn1 (stereo not drawn),13µM,18µM,n,n,n,n
CN(N=Cc1cccc2cccnc12)c1ccc([N+](=O)[O-])cc1[N+](=O)[O-],n,n,n,n,x,x
CC(C)[C@H]1COCCS(=O)(=O)N1Cc1cccc(Cl)c1,11.2µM,u,n,n,n,x
Cc1ccc(S(=O)(=O)CCC(=O)Nc2ccccc2C)cc1,23µM,u,n,n,n,x
CCc1nnc(NC(=O)c2nc(S(C)(=O)=O)ncc2Cl)s1,9.2µM,5.8µM,n,x,n,n
O=C(CS(=O)c1ccc(F)cc1)N1CCOCC1 (stereo not drawn),n,n,n,n,n,x
O=C(O)c1ccc(-n2ncc(Cl)c(Cl)c2=O)cc1,5.8µM,6.5µM,x,n,x,x
CCOc1ccc(Nc2nc(C)c(NC(=O)c3ccc(C)cc3)c(Nc3ccc(OCC)cc3)n2)cc1,2.6µM,1.3µM,n,x,n,n
CCCCNC(=O)c1sc(=S)n(-c2ccccc2OC)c1N,u,n,n,27µM,n,n
CC1(c2ccc3ccccc3c2)NC(=O)N(CC(=O)N2CCN(Cc3ccc(C#N)cc3)CC2)C1=O (stereo not drawn),2.1µM,3.3µM,n,n,n,n
COc1ccc(C(=O)N2CCC3(CC2)NCCc2[nH]cnc23)cc1,n,n,n,n,n,n
CCN(CC)S(=O)(=O)c1ccc2oc(C(=O)O)c(C)c2c1,n,n,n,n,n,n
O=C(NCC1CCCN1S(=O)(=O)c1cccs1)C(=O)Nc1ccccc1 (stereo not drawn),u,n,n,n,n,n
CC(C)(C)c1ccc(/C=N/NC(=O)C2CCCC2)cc1,13µM,20.6µM,n,n,n,n
CCCCc1c(-c2ccccc2OC)ncn1Cc1ccc(Cl)cc1,12µM,13µM,x,n,x,x
Cc1ccn2c(Nc3ccc4c(c3)OCCO4)c(-c3ccc(C)o3)nc2c1,u,21µM,n,x,n,n
Cc1cc(C)cc(-n2c3ccc(NC(=O)Cc4cccc5ccccc45)cc3c(=O)n2C)c1,3.3µM,5.8µM,x,n,x,x
CCSc1ccc([C@@H]2[C@H]3C(=O)N(CC)C(=O)[C@H]3[C@]3(C(=O)OC)CCCCN23)cc1OC,16µM,u,n,n,n,n
Cc1ccc(C)c(OCc2cc(C(=O)N3C[C@@H](C)O[C@@H](C)C3)no2)c1,u,16.4µM,n,n,n,n
COc1ccc(NS(=O)(=O)c2cc(C(=O)N3CCC3)ccc2C)cc1,n,n,n,n,n,n
O=C(Nc1ccc2nc(-c3ccco3)c(-c3ccco3)nc2c1)N1CCN(c2ccccn2)CC1,12µM,13µM,89µM,5.3µM,10µM,n
O=C(O)CCN1CCc2ccccc2C1c1ccncc1 (stereo not drawn),n,n,n,n,n,n
COc1cccc2sc3cc(C#Cc4ccccn4)ccc3c(=O)c12,16µM,18µM,n,n,n,45µM
